Bioassay records: PubChem BioAssay, National Center for Advancing Translational Sciences (NCATS)
Rows were chosen to be rich in hits. Some 18% of all compounds tested hit in one or more screens of this group.
TDP1 inh – TDP1 (human) enzyme inhibition; Q9NUW8; recombinant TDP1, AlphaScreen DNA substrate cleavage; Potency, µM (series often up to 130 µM), for inactives: top-dose activity change, negative = inhibition, actives largely listed as inhibitors; 350,000 tested, 0.28% active; AID 485290; note: potency is the fitted concentration of half-maximal effect; nearly all actives have a fitted effect of over 40% in size
Target sequence (Q9NUW8 whole entry, looked up): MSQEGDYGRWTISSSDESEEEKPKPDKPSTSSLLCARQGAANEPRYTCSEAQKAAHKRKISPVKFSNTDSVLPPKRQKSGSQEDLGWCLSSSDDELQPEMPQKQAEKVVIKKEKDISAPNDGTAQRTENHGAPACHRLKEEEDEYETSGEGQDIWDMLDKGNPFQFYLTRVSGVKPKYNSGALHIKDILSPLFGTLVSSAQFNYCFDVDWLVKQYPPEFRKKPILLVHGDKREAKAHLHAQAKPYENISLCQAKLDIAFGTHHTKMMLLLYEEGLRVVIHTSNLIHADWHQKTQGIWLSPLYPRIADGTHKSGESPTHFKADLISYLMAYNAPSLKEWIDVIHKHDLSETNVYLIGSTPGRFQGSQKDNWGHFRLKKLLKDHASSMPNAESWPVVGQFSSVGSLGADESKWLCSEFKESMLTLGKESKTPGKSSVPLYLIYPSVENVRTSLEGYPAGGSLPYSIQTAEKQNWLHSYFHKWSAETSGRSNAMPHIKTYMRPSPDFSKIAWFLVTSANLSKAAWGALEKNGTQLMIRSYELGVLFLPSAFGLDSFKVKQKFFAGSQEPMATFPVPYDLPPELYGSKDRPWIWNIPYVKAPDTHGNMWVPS
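Compounds were preincubated with Tdp1 (1 nM final) for 15 min at room temperature before substrate (15 nM final) started a 5 min reaction; beads (10 ug/ml final) were then added for 10 min before AlphaScreen detection.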
TDP1 cell noCPT – qHTS for Inhibitors of human tyrosyl-DNA phosphodiesterase 1 (TDP1): qHTS in cells in absence of CPT. DT40 Tdp1-/- hTDP1 cells, no CPT, ATP luminescence, 48 h. 420,000 tested, 15% active. Potency, µM (titrated, usually from 46.2 µM), for inactives: at the highest dose activity change, negative = growth inhibition, usual class: inhibitors; note: potency is the fitted concentration of half-maximal effect; nearly all actives have a fitted effect of over 55% in size
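Camptothecin absent (DMSO only). Human TDP1-complemented DT40 knockout cells, 400 cells/well, 37 °C for minimum 48 hr; ATP measured via CellTiter-Glo, 30 min dark incubation, luminescence.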
CtBP-E1A inh – blocks the CtBP interaction with E1A | activity change, % (no concentration beside the values) | 340,000 tested, 0.49% active | AID 651724 | AlphaScreen GST-E1A/His-CtBP binding, 1536-well; hits give low values; in the data active = activity change below about -65%; inconclusive = mostly about -30% to -63%
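Protein mix (5X: 125 nM each GST-E1A, His-CtBP) was incubated with pinned compound 2 h at 37 deg C in dark, in 50 mM Tris pH 8.0 buffer with 300 mM NaCl. Glutathione donor and nickel acceptor beads followed; AlphaScreen signal read after 1 h.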
Six1-Eya2 blk – Six1/Eya2 interaction inhibition; activity change, % (concentration not given with the values); AlphaScreen GST-Six1/His-Eya2 binding, biochemical; hits give low values; 360,000 tested, 0.56% active; in the data active = activity change below about -65%; inconclusive = mostly about -30% to -63%
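Six1/Eya2 binding was read as AlphaScreen signal after compounds were pinned into GST-Six1 plus His-tagged Eya2 (5X stock 250/500 nM) in pH 8.0 Tris/NaCl/TCEP buffer, beads added, then incubated 1 h, 37 C, dark.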
IL1B secr inh – blocks inflammasome-driven IL-1 beta release; THP-1 LPS/ATP IL-1B secretion, AlphaLISA, 16 h; hits give low values; activity change, % at 57.5 µM; 360,000 tested, 4.7% active; in the data active = activity change below about -50%; inconclusive = mostly about -30% to -49%
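THP-1 cells pretreated 1 hr with compounds (up to 57.5 uM final), then stimulated with LPS (250 ng/mL final) plus ATP (1.25 mM final); secreted IL-1B measured by AlphaLISA after 16 hr, decreased signal indicating inhibition.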
TDP1 cell CPT – growth inhibition of DT40 Tdp1-/-;hTDP1 cells with camptothecin (screen for TDP1 inhibitors); chicken DT40 Tdp1-/-;hTDP1 cells + 20 nM CPT, ATP luminescence, 48 h; Potency, µM (highest dose often 46.2 µM), inactives show at the top dose activity change, negative = growth inhibition, usual class: inhibitors; 420,000 tested, 12% active; AID 686979; note: potency is the fitted concentration of half-maximal effect; nearly all actives have a fitted effect of over 55% in size
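Chicken DT40 Tdp1-/- cells complemented with human TDP1, 400 cells/well, exposed to compounds plus 20 nM camptothecin for at least 48 h at 37 C; viability read as ATP content by CellTiter-Glo luminescence.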
Numbers without * were called inactive; ? = inconclusive; nt = not tested or not shown; [ ] = dose if it differs, or a comment. Unless noted, calls come from the whole dose curve; as a rule, active = well fitted curve in the direction sought with a large enough effect; inconclusive = small, poorly fitted or top-dose-only effect, or another doubt; inactive = no such curve, though single readings can be large; an effect the other way counts as inactive or inconclusive. % is set by controls: 0 for no effect and ±100 for the full control effect.

SMILES	TDP1 inh	TDP1 cell noCPT	CtBP-E1A inh	Six1-Eya2 blk	IL1B secr inh	TDP1 cell CPT
CCCS(=O)(=O)N1CCC(C(=O)NCc2ccc(F)cc2)CC1	2.6%	-0.7%	22.9	9.5	6.5	5.8%
COC(=O)C1=C(C)N(c2ccc(OC)cc2)C(C)=C(C(=O)OC)C1c1ccc(OC)cc1	nt	16.4µM*	-0.5	-6.3	-2.1	8.2µM*
O=C(NNC(=S)Nc1ccccc1Cl)c1ccncc1	nt	0.2%	6.9	10.0	17.2	10.1%
CC(C)(C)c1ccccc1NC(=O)Nc1nc(C(N)Cc2ccc(F)cc2)cs1 (stereo not drawn)	nt	20.6µM*	-12.7	-12.6	-53.3*	?
C/C(CCc1ccccc1)=N\NC(=S)NCCc1ccccc1	5.0%	13µM*	?	-3.9	11.7	?
CC(NC(=O)c1cc(COc2ccc3ncccc3c2)on1)c1ccc(F)cc1 (stereo not drawn)	nt	3.66µM*	4.6	0.8	-16.4	6.51µM*
CCc1nnc(NC(=O)c2ccccc2NC(=O)C2CCN(C(=O)c3ccco3)CC2)s1	nt	11.2µM*	nt	nt	nt	14.1µM*
COc1ccc(NC(=O)c2ccc3ccccc3n2)cc1S(=O)(=O)Nc1ccccc1Cl	-5.7%	23.1µM*	-5.3	-18.5	9.3	?
Cc1cc(-c2n[nH]c(=S)n2/N=C/c2ccc(Cl)c([N+](=O)[O-])c2)n[nH]1	10.8%	?	-2.6	-13.6	15.4	?
C=CC[C@H](CC(=O)NCCO)C(=O)N[C@H](C)COC(=O)[C@@H](CC=C)Cc1ccc(F)cc1	-0.1%	?	8.2	-4.2	22.9	?
CCC[N+](CC#Cc1ccccc1)(CCC)CC(=O)c1ccc(Cl)cc1	0.0%	25.9µM*	-1.6	4.7	-71.4*	?
Cc1cccc(C)c1NC(=S)N(Cc1ccco1)C1CCN(C(C)C)CC1	0.0%	9.5%	1.7	0.3	-3.9	-6.6%
N#Cc1ccc(-c2cn(-c3ccccc3)c3[n+]2CCCS3)cc1	-2.6%	-22.6%	3.5	-1.6	12.7	4.6%
CCC(=O)Nc1nc2ccc(NC(=O)COc3ccccc3)cc2s1	1.2%	13.1%	4.9	6.4	10.4	0.1%
Cc1cc(F)ccc1NC(=O)c1cc(S(=O)(=O)N2CCc3ccccc32)cn1C	nt	25.9µM*	-7.1	3.2	-9.1	?
Cc1ccc2nc(Cl)c(CN(Cc3cccs3)C(=O)C3CC3)cc2c1	0.0%	-26.7%	27.9	13.8	-3.7	?
COc1cccc(C(=O)/C(C#N)=N/Nc2cccc(-c3ccnc(C)n3)c2)c1	5.5%	20.6µM*	nt	2.8	0.0	?
CCOc1ccc(-n2c(-c3ccc(OC)cc3)c[n+]3c2CCCCC3)cc1	0.0%	0.0291µM*	0.7	-10.1	-70.3*	0.206µM*
CC(C)c1ccc(CNC(=O)C2CCCN2S(=O)(=O)c2ccccc2)cc1 (stereo not drawn)	nt	11.6µM*	nt	0.6	0.7	?
O=C(N/N=C/c1cccc([N+](=O)[O-])c1)C1CC1c1ccccc1 (stereo not drawn)	2.7%	-17.9%	-7.2	-17.8	?	2.6%
CC1(C)OC(C)(C)/C(=C/Nc2ccc(O)cc2)C1=O	5.3%	23.1µM*	-3.0	-20.9	14.1	?
Cc1cc(-c2n[nH]c(=S)n2/N=C/c2cc([N+](=O)[O-])ccc2Cl)n[nH]1	5.6%	18.4µM*	-81.4*	-80.3*	41.9	5.17µM*
CCc1ccc(Nc2n[n+](-c3ccccc3)c(-c3ccc(SC)cc3)s2)cc1	nt	6.51µM*	10.4	-10.0	-15.7	6.51µM*
CCc1ccccc1NC1=NCC(=O)N1C1CCCC1	0.0%	?	2.5	2.1	2.3	23.1µM*
CCn1cnc2c1c(=O)n(Cc1cccc([N+](=O)[O-])c1)c(=O)n2Cc1ccccc1	2.7%	?	-5.7	-4.2	-1.3	?
SMILES	TDP1 inh	TDP1 cell noCPT	CtBP-E1A inh	Six1-Eya2 blk	IL1B secr inh	TDP1 cell CPT
COc1ccc(C(C2C(=O)CC(C)(C)CC2=O)C2C(=O)CC(C)(C)CC2=O)cc1CO	nt	7.2%	2.7	7.7	3.2	-0.2%
Cc1ccc(C)c(NC(=O)C2CCCN(S(=O)(=O)c3cccnc3)C2)c1 (stereo not drawn)	-0.1%	-17.5%	-14.6	0.3	48.4	-23.3%
Cn1c(=O)c2sccc2n2c(CCCC(=O)NCCc3ccccc3)nnc12	1.0%	-3.8%	nt	-1.4	-7.4	-7.5%
O=C(/C=C/c1ccc(O)c(O)c1)NC(=O)c1ccccc1O	-5.0%	14.1%[9.04 µM]	-13.0	-18.8	0.0	14.8%[9.04 µM]
CC1C(=O)N(Cc2cn(CCC3OCCO3)nn2)CCS(=O)(=O)N1Cc1ccc(-c2ccc(F)cc2)cc1 (stereo not drawn)	nt	?	2.1	9.2	17.2	?
O=C(CSc1ccccc1)N/N=C/c1ccccc1O	2.7%	2.59µM*	?	-20.8	144.0	4.11µM*
CC(C)(C)CNC(=O)C1(C)CCN1C(=O)Cc1ccc(C(C)(C)C)cc1 (stereo not drawn)	nt	?	-14.0	10.9	-1.5	?
O=C(NC1CCCCC1)C(c1ccc(-c2ccccc2)cc1)n1c(=O)c(-c2ccco2)nc2ccccc21 (stereo not drawn)	nt	14.6µM*	0.1	-19.2	19.7	?
CCCC(=O)Nc1c(I)cc(I)c(CC(CC)C(=O)O)c1I (stereo not drawn)	nt	-0.4%	nt	nt	nt	7.6%
O=C(O)Cc1ccc(NC(=O)c2ccc(Cl)c(Cl)c2)cc1	6.0%	-17.0%	3.3	2.8	1.4	25.7%
COc1ccc(N(Cc2cccs2)C(=O)c2ccccc2C)cc1	-1.6%	13µM*	nt	nt	nt	11.6µM*
CCOC(=O)c1c(C)oc2nc(C)nc(NCc3cccc(OC)c3)c12	-1.1%	?	nt	nt	nt	16.4µM*
Cn1c(=O)c2c(nc(NCCCO)n2Cc2cccc(C(F)(F)F)c2)n(C)c1=O	4.6%	14.6µM*	0.7	2.6	11.1	18.4µM*
CNS(=O)(=O)c1cn(CC(=O)N2CCN(c3ccc(Cl)cc3)CC2)cc1S(=O)(=O)NC	5.6%	13µM*	nt	nt	nt	14.6µM*
Nc1ccc(C23CC4CC(CC(C4)C2)C3)cc1	0.0%	5.9%	-17.4	-19.1	28.2	9.0%
CCC(=O)N1c2ccccc2CC1C(=O)NCCN1CCN(c2ccccc2F)CC1 (stereo not drawn)	-3.8%	?	nt	nt	nt	?
